{"source": "PubChem BioAssay (NCATS)", "note": "The list shows a part of the results. Records with an inconclusive call do not appear. Active and inactive are the calls of the source. Calls come from the whole dose curve. % is set by controls: 0 for no effect and ±100 for the full control effect; potency is the fitted concentration of half-maximal effect."}
{"molecular_target": "Polyprotein P1234 (Chikungunya virus (strain S27-African prototype)) (UniProt Q8JUX6)", "experiment": "Secondary cell base assay for inhibitors of NSP2Pro Chikungunya virus (CHIKV) (AID 1964100); note: nearly all actives have a fitted effect of over 70% in size", "conditions": "cell-based CHIKV nsP2 protease reporter assay; series mostly up to 51.1 µM; activity change, negative = inhibition: at the top concentration", "text": "PI: Natalia J. Martinez Ph.D.\nNational Center for Advancing Translational Sciences (NCATS),\nNational Institute of Health (NIH), Rockville, Maryland\nChikungunya virus (CHIKV) is a mosquito-borne RNA virus that has emerged as one of the most important global arboviral threats in the last decade. Although the first CHIKV vaccine has recently been FDA approved for use in healthy adults at increased risk, to date, there are no available antiviral drugs for CHIKV infection. CHIKV nsP2 protease plays a crucial role in the processing of the viral polypeptide precursor to release enzymes required for viral replication, thus making it a promising drug target for antiviral discovery. Here, we established a high-throughput pipeline to identify small molecule inhibitors of nsP2 proteolytic activity. The pipeline is composed of a suite of 1,536-well in vitro assays to support quantitative high-throughput (qHTS) screening campaigns. Specifically, we developed a fluorescence resonance energy transfer (FRET)-based assay using a fluorogenic peptide substrate encompassing an endogenous cleavage site and purified recombinant protease domain (nsP2pro). Using this assay, we interrogated ~37,000 small molecules, including those in drug repurposing libraries as well as chemically diverse and medicinal chemistry-friendly compounds. Hits were selected for follow-up validation against full-length nsP2 and an additional peptide. FRET-based 1,536-well assays for papain, hepatitis C virus NS3-4A, and human furin proteases were implemented to characterize compound selectivity. […] Novel compounds were identified to be potential nsP2 inhibitors and molecular docking analyses were performed to explain the binding mode of selected hits. In vitro antiviral activity was evaluated for a subset of compounds using a high-throughput CHIKV infection assay. To our knowledge, the pipeline presented here is unprecedented for CHIKV antiviral discovery research.\nDescribed herein is the secondary cell-based assay using a reporter construct. Construct cloning was produced by gene synthesis (GeneScript). The Split Nluc reporter construct was cloned into the NheI/EcoRI sites of pcDNA3.1 (+). The Nterm HiBiT (86b) and Cterm LgBiT (11S) sequences of the Split Nluc reporter were separated by a flexible loop containing the nsp3/4 cleavage site ([…]) or a flexible loop without a cleavage site (12X GlySer). nsP2pro expression construct (amino acids 220-798, accession #MT933050) was cloned into the NheI/EcoRI sites of pcDNA3.1 (+) and contained a C-terminal Flag/6xHis tag. The gene synthesis of the Split Nluc reporter and West Nile Virus (WNV) NS2B/NS3 protease expression constructs was performed by Synbio Technologies. The Split Nluc reporter construct included the N-terminal HiBiT (86b) and C-terminal LgBiT (11S) sequences, separated by a loop containing the WNV NS2B/NS3 cleavage site ([…]). The WNV NS2B/NS3 protease expression construct (amino acids 1375-1693, accession #NC_009942) contained a C-terminal Flag/6xHis tag. Both constructs were cloned into the XbaI/AgeI sites of pcDNA3.4.\nPROTOCOL TABLE (as described by Inglese J, Shamu CE and Guy RK. 2007)\nSEQUENCE No. (e.g., 1, 2, 3, etc.); […] (e.g., Cells, Incubation, Reagent, etc.); VALUE; DESCRIPTION.\n1a; Cell Transfection; Lipofectamine 2000.\n1b; Cell; 4 uL; Aurora 1536-well, white, tissue culture plate.\n2; Incubation; 4 hr; 37C, 5% CO2, 95% humidity.\n3; Compound; 20 nL; Echo 650 Liquid Handler.\n4; Incubation; overnight; 37C, 55 CO2, 95% humidity.\n5; Reagent; 4 uL; Nano-Glo Luciferase assay system.\n6; Centrifugation; 2 sec.\n7; Detection; Luminescence; ViewLux plate reader (PerkinElmer).\nNOTES (numbers refer to sequence numbers above).\n1a. […]"}
{"smiles": "CCC(C)C(=O)OC1C(C)C2(O)C(C=C(CO)CC3(O)C(=O)C(C)=CC32)C2C(C)(C)C12OC(=O)C(C)C", "note": "(centres undefined)", "activity change, negative = inhibition": "273% [at 17.6 µM] (inactive)"}
{"smiles": "CCOc1ccc(N(Cc2ccccc2)C(=O)c2nc(S(C)(=O)=O)ncc2Cl)cc1", "Potency": "2.31 µM (active)"}
{"smiles": "C=CC(=O)c1ccc2ccccc2c1", "activity change, negative = inhibition": "-6.82% (inactive)"}
{"smiles": "CO[C@]1(NC(=O)CSC(F)F)C(=O)N2C(C(=O)O)=C(CSc3nnnn3CCO)CO[C@H]21", "activity change, negative = inhibition": "-3.23% (inactive)"}
{"smiles": "C[C@@H]1O[C@@H](O[C@@H]2[C@@H](O)[C@H](OCCc3ccc(O)c(O)c3)O[C@H](CO[C@@H]3O[C@H](CO)[C@@H](O)[C@H](O)[C@H]3O)[C@H]2OC(=O)/C=C/c2ccc(O)c(O)c2)[C@H](O)[C@H](O)[C@H]1O", "activity change, negative = inhibition": "6.92% (inactive)"}
{"smiles": "Cc1ccc(N[S+](=O)([O-])c2cc3c(cc2N[C@@H](C)CO)NC(=O)CC3)cc1N[C@@H](C)CO", "activity change, negative = inhibition": "0.443% (inactive)"}
{"smiles": "CC(=O)N[C@@H](C(=O)O[C@H]1CCC(C)(C)[C@@H]2CCC3=C(COC3=O)[C@@]12C)C(C)C", "activity change, negative = inhibition": "8.89% [at 33.5 µM] (inactive)"}
{"smiles": "CCOc1ccc(NC(=O)c2c(NC(=O)Cc3ccccc3)sc3c2CCCCC3)cc1", "activity change, negative = inhibition": "31.1% (inactive)"}
{"smiles": "Cc1c(S(=O)(=O)O)oc2c1C(=O)C(=O)c1c-2ccc2c1CCCC2(C)C", "activity change, negative = inhibition": "-3.37% (inactive)"}
{"smiles": "COC([CH2][Hg])CNC(=O)c1ccccc1OCC(=O)O", "note": "(centres undefined)", "activity change, negative = inhibition": "-12.4% (inactive)"}
{"smiles": "C=Cc1c(C)c2cc3nc(cc4[nH]c(cc5nc(cc1[nH]2)C(C)=C5CCC(=O)O)c(CCC(=O)OC)c4C)[C@@]1(C)C3=CC=C(C(=O)OC)[C@H]1C(=O)OC", "activity change, negative = inhibition": "7.15% (inactive)"}
{"smiles": "CCc1ccccc1NC(=O)c1cnn(-c2ccc(F)cc2)c1C1CCNCC1", "activity change, negative = inhibition": "1.05% (inactive)"}
{"smiles": "CCOc1ccc(NC(=O)c2c(NC(=O)Cc3ccccc3)sc3c2CCC(C)C3)cc1", "note": "(centres undefined)", "activity change, negative = inhibition": "-16.6% (inactive)"}
{"smiles": "C[C@@H]1C[C@@H](O)[C@@]23CO[C@]2(CO)C[C@@H](O)CC3[C@@]12CC(c1ccoc1)OC2=O", "note": "(some centres undefined)", "activity change, negative = inhibition": "-7.47% [at 33.5 µM] (inactive)"}
{"smiles": "C[C@@H]1[C@H](O)[C@@H]2OC(=O)C3=C2[C@H](CCC3)[C@@]12C[C@@H](c1ccoc1)OC2=O", "activity change, negative = inhibition": "13.6% [at 33.5 µM] (inactive)"}
{"smiles": "Cc1cc(C)cc(NC(=O)CSc2oc(-c3ccccc3)nc2S(=O)(=O)c2ccc(Cl)cc2)c1", "activity change, negative = inhibition": "167% (inactive)"}
{"smiles": "Cn1nnnc1Sc1ncnc2n[nH]c(-c3cccc(S(C)(=O)=O)c3)c12", "Potency": "11.2 µM (active)"}
{"smiles": "Oc1ccc(OC2CCCCO2)cc1", "note": "(centres undefined)", "activity change, negative = inhibition": "-6.43% (inactive)"}
{"smiles": "CC1=C(/C=C/C(C)=C/C=C/C(C)=C/C=C/C=C(C)/C=C/C=C(C)/C=C/C2=C(C)CCCC2(C)C)C(C)(C)CCC1", "activity change, negative = inhibition": "-2.28% (inactive)"}
